Inhibition data for 25 molecules are collected here from ChEMBL document CHEMBL4513141, “CO-ADD screening of NIH (USA) - Clinical Collection” (2021).

Experiment [1] relates to Staphylococcus aureus. Particulars: Concentration 20 uM; ASSAY_TEST Inhibition of Bacterial Growth; detection method Absorption (OD600); MEDIA CAMHB; plate type 384well; NBS; CORNING #3640; time 18 hr.
The test system of experiment [2] is Escherichia coli. Particulars: Concentration 20 uM; ASSAY_TEST Inhibition of Bacterial Growth; detection method Absorption (OD600); MEDIA CAMHB; plate type 384well; NBS; CORNING #3640; time 18 hr.

Molecules are shown by their SMILES. Measured potencies and affinities stand elsewhere.

For orientation: Inhibition means the change of the read-out against control, counted positive when it falls. As for `Cc1onc(-c2ccccc2)c1-c1ccc(S(N)(=O)=O)cc1` [VALDECOXIB], the Inhibition in experiment [1] came out at 10.74%; in experiment [2] it was 4.49%.
In the same order, the values of `O=c1c(-c2ccccc2)c1-c1ccccc1` [DIPHENCYPRONE] are -9.91% and 6.71%.
On to `C[C@@H]1C[C@H]2[C@@H]3C[C@H](F)C4=CC(=O)C(Cl)=C[C@]4(C)[C@@]3(F)[C@@H](O)C[C@]2(C)[C@@]1(O)C(=O)CO` [HALOMETASONE], for which the Inhibition in experiment [1] is 3%; in experiment [2], 4.02%.
The matching figures for `N[C@@H](Cc1cc(I)c(Oc2cc(I)c(O)c(I)c2)c(I)c1)C(=O)O` [LEVOTHYROXINE]: -5.39% and -12.96%.
In the same order, the values of `CCOC(=O)C1=C(C)NC(C)=C(C(=O)OC)C1c1cccc([N+](=O)[O-])c1` (stereo not drawn) [NITRENDIPINE] are 11.21% and -2.58%.
With `Cl.O.O=C(c1ccc(F)cc1)C1CCN(CCn2c(=S)[nH]c3ccccc3c2=O)CC1`, the Inhibition in experiment [1] amounted to 2.33%; in experiment [2], 1.4%.
In the case of `CCCC(=O)Nc1ccc(OCC(O)CNC(C)C)c(C(C)=O)c1.Cl` (stereo not drawn) [ACEBUTOLOL HYDROCHLORIDE], the results for the Inhibition in experiment [1] and in experiment [2] were 10.2% and 2.85%, respectively.
On to `CCC(C)(C)C(=O)O[C@H]1C[C@@H](C)C=C2C=C[C@H](C)[C@H](CC[C@@H]3C[C@@H](O)CC(=O)O3)[C@H]21` [SIMVASTATIN], for which the Inhibition in experiment [2] is given as 6.01%.
For the molecule `CC(=O)OCC(=O)C12OC3(CCCC3)OC1CC1C3CCC4=CC(=O)C=CC4(C)C3(F)C(O)CC12C` (stereo not drawn), the Inhibition in experiment [1] is recorded as 19.97%; in experiment [2] it was 7.38%.
The matching figures for `CCN(CC)CCNC(=O)c1cc(Cl)c(N)cc1OC.Cl`: 7.88% and -6.93%.
The matching figures for `COc1cc(/C=C/c2ccc(O)cc2)cc(OC)c1` [PTEROSTILBENE]: 13.68% and 1.16%.
The matching figures for `Cc1nc2n(c(=O)c1CCN1CCC(c3noc4cc(F)ccc34)CC1)CCCC2` [RISPERIDONE]: 4.53% and 2.58%.
In the case of `CCCc1c(OCCCCc2nnn[nH]2)ccc(C(C)=O)c1O` [TOMELUKAST], the Inhibition in experiment [1] is 5.76%; in experiment [2], 7.84%.
In the case of `CC1(C)S[C@@H]2[C@H](/N=C/N3CCCCCC3)C(=O)N2[C@H]1C(=O)O` [AMDINOCILLIN], the Inhibition worked out at 10.96% in experiment [1] and 1.83% in experiment [2].
The matching figures for `CC(=O)O[C@@]12CO[C@@H]1C[C@H](O)[C@@]1(C)C(=O)[C@H](O)C3=C(C)[C@@H](OC(=O)[C@H](O)[C@@H](NC(=O)OC(C)(C)C)c4ccccc4)C[C@](O)([C@@H](OC(=O)c4ccccc4)[C@H]21)C3(C)C`: 10.2% and 3.46%.
As to `CC(=O)[C@H]1CC[C@H]2[C@@H]3C[C@H](C)C4=CC(=O)CC[C@]4(C)[C@H]3[C@@H](O)C[C@]12C` [MEDRYSONE], the Inhibition in experiment [1] worked out at 2.89%; in experiment [2] it was 2.65%.
Regarding `C=C(CC)C(=O)c1ccc(OCC(=O)O)c(Cl)c1Cl` [ETHACRYNIC ACID], the Inhibition in experiment [1] was 39.53%; in experiment [2], 0.95%.
In the same order, the values of `Cc1cccc(C)c1NC(=O)C1CCCCN1C.Cl` (stereo not drawn) [MEPIVACAINE HYDROCHLORIDE] are 10.78% and 6.74%.
For the molecule `Cl.c1ccc2c(c1)CCCC2C1=NCCN1` (stereo not drawn) [TETRAHYDROZOLINE HYDROCHLORIDE], the Inhibition in experiment [1] is on record as 17.23%; in experiment [2] it was 7.52%.
On to `CC1=C(/C=C/C(C)=C/C=C/C(C)=C/C(=O)O)C(C)(C)CCC1` [TRETINOIN], for which the figures for the Inhibition in experiment [1] and in experiment [2] were 13.92% and 7.4%, respectively.
The matching figures for `CC(=O)O.CC(C)C[C@H](NC(=O)[C@@H](COC(C)(C)C)NC(=O)[C@H](Cc1ccc(O)cc1)NC(=O)[C@H](CO)NC(=O)[C@H](Cc1c[nH]c2ccccc12)NC(=O)[C@H](Cc1c[nH]cn1)NC(=O)[C@H]1CCC(=O)N1)C(=O)N[C@H](CCCNC(=N)N)C(=O)N1CCC[C@@H]1C(=O)NNC(N)=O`: 9.86% and 5.78%.
In the same order, the values of `Clc1ccc2c(c1)C(N1CCNCC1)=Nc1ccccc1O2` [AMOXAPINE] are 3.79% and 7%.
In the same order, the values of `CC(C)[C@H]1CC[C@H](C(=O)N[C@H](Cc2ccccc2)C(=O)O)CC1` [NATEGLINIDE] are 10.43% and 6.41%.
Regarding `O=C([O-])Cc1ccccc1Nc1c(Cl)cccc1Cl.[Na+]` [DICLOFENAC SODIUM], in experiment [2], the Inhibition came to 7.01%.
Regarding `Cc1ccc(-c2cc(C(F)(F)F)nn2-c2ccc(S(N)(=O)=O)cc2)cc1` [CELECOXIB], the Inhibition in experiment [1] is recorded as 5.39%; in experiment [2] it was 6.38%.
